Experimental findings from PubChem BioAssay (NCI) are described below.

The structures appear in SMILES notation. This is part of a sample that, as a whole, favours compounds with a hit. Of some 83,000 tested, about 20% had one in any assay.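 Growth was measured after 48 h exposure to one concentration of compound in 96-well plates. Values under 10 count as active.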 The source made the active and inactive calls.

The experiment has as its system HOP-92 NSCLC. Put plainly: NCI-60 one-dose screen, 48 h (100 = growth as untreated, 0 = no growth, -100 = all killed). The following applies: 10 µM. On the procedure:
Growth inhibition of the HOP-92 human Non-Small Cell Lung tumor cell line is measured as a screen for anti-cancer activity. Cells are grown in 96 well plates and exposed to the test compound for 48 hours. Compounds are tested at a single concentration, which is 10^-5 M for most compounds. The reported endpoint is percent growth (GI% or GIPRCNT), where numbers from 0 - 100% represent growth inhibition, and numbers from -100% - 0 represent cell death. For example, a value of 40 represents 60% growth inhibition. A value of 0 means no net growth occurred over the course of the experiment. A value of -40 indicates 40% of cells at the beginning of the experiment died by the end of the experiment. A value of -100 means all cells are dead at the end of the experiment.
NCI-60 Human Tumor Cell Lines Screen was performed using the standard one-dose NCI protocol, which is described in more detail at https://dtp.cancer.gov/discovery_development/nci-60/default.htm.
Compounds with GIPRCNT values below 10 were considered active. Activity score was based on GIPRCNT using the following formula: […]
Score is 0 for GIPRCNT values of 100 or above, 50 for GIPRCNT values of 0, and 100 for GIPRCNT values of -100.
As for `Cc1nc2c(cnn2-c2ccccc2)c(=O)n1-c1ccc(NC(=O)c2ccc(F)cc2)cc1`, the growth is 85.2% (inactive).

With `Cc1ccc(S(=O)(=O)c2nc(-c3ccccc3)oc2S(=O)(=O)CC(=O)N2CCCC2)cc1`, the growth was -85.6% (active).

Consider `O=C(Cc1ccc2c(c1)CN(C1CCC(=O)NC1=O)C2=O)NCc1cccc2ccccc12` (stereo not given), for which the growth is -28.3% (active).

For the compound `Cc1cccc2cc(-c3cc(-c4ccccc4)nc(=S)[nH]3)c(Cl)nc12`, the growth is 73.2% (inactive).

For `COc1ccc2[nH]c(O)c(N=NC(=O)COc3ccc(NC(=O)Nc4ccc(Cl)c(Cl)c4)cc3)c2c1`, the growth is -47.4% (active).

As to `CCN1CCN(c2ccc(NC(=O)Nc3ccc(-c4cc(C(=O)NC(C)C)c5ncccc5n4)cc3)cc2C(F)(F)F)CC1`, the growth is -77.2% (active).

As to `O=C(Nc1cccc(C(F)(F)F)c1)c1cncc(C#Cc2cnc3cccnn23)c1`, the growth is 7.14% (active).

Take `Cc1ccn2c(C(=O)c3ccc(Br)cc3)cc(-c3cc(-c4ccc(N(C)C)cc4)c(C#N)c(N)n3)c2c1`: the growth was 31.2% (inactive).

As for `COc1ccc2[nH]c(O)c(N=NC(=O)COc3ccc(NC(=O)Nc4ccc(Cl)cc4)cc3)c2c1`, the growth was -32.5% (active).

Regarding `COc1ccc(C(=O)Nc2sc3c(c2C#N)CCC(=O)C3)cc1C(F)(F)F`, the growth was -30.9% (active).

Take `COC[C@@H](CC(C)C)N=C1NC(=O)/C(=C/c2ccc3ncsc3c2)N1`: the growth was 3.44% (active).

For the compound `COc1ccc(-c2cc(-c3cc(C(=O)c4ccccc4)n4ccc(C)cc34)nc(N)c2C#N)cc1`, the growth was -7.39% (active).

Turning to `O=c1c2ccccc2nc(COc2ccccc2)n1/N=C/c1ccc(N2CCOCC2)cc1`, the growth is -1.3% (active).

As for `O=C(CS(=O)(=O)c1oc(-c2ccc(Cl)cc2)nc1S(=O)(=O)c1ccccc1)N1CCCC1`, the growth was -73% (active).

On to `O=C(Nc1ccc(F)c(Cl)c1)c1cc(-c2ccc(F)cc2F)ccc1O`, for which the growth is -20.6% (active).

`O=C(CS(=O)(=O)c1oc(-c2ccc(Cl)cc2)nc1S(=O)(=O)c1ccc(Cl)cc1)N1CCOCC1`: the growth is -25.5% (active).

With `O=c1[nH]c2ccc(Cl)cc2cc1CSc1ccc(Nc2nccc(-c3ccc(Cl)cc3)n2)cc1`, the growth was 82.1% (inactive).

With `CS(=O)(=O)Nc1ccc(-c2ccc3c(c2)ncn3-c2ccc(NC(=O)Nc3ccc(Br)cc3)cc2)cc1`, the growth is 26.8% (inactive).

Regarding `CCOC(=O)C1=C(N)N(c2ccc(Cl)cc2)C2=C(C(=O)CC(C)(C)C2)C1c1ccc(N2CCOCC2)cc1` (stereo not given), the growth is 92.9% (inactive).

Regarding `CN1CCCN(Cc2ccc(C(=O)Nc3cccc(Nc4ccc5c(O)cccc5n4)c3)cc2C(F)(F)F)CC1`, the growth was -51.5% (active).

For the compound `COc1ccc([C@H]2C(C(=O)c3ccc(Cl)cc3)C3(N[C@@H]2c2ccccc2)C(=O)Nc2ccc(Br)cc23)cc1` (stereo not given in full), the growth is -20.6% (active).

In the case of `CCCCCCCCCCCCCCCCCCCC(=O)NCCc1c[nH]c2ccc(OC(=O)CCCC(=O)OCCOOCCOOCCOOCCOOCCOOCCOOCCOOCCOOCCOOCCOOCCOOCCOC)cc12`, the growth was 74.7% (inactive).

In the case of `CC(=O)Nc1ccc(-n2cnc3cc(-c4ccc(NS(C)(=O)=O)cc4)ccc32)cc1`, the growth is 39.7% (inactive).

Regarding `Cc1noc2c(Cc3ccccc3)nn(CC(=O)N/N=C/c3ccc(Br)cc3)c(=O)c12`, the growth is 35.1% (inactive).

Consider `CCCSc1nc(NC2CC2)c(C#N)c(-c2ccc(OC)cc2)n1`, for which the growth is 77.7% (inactive).

With `CC1(c2ccccc2)NC(=O)N(CC(=O)Nc2ccc(C(=O)/C=C/C=C/c3ccccc3)cc2)C1=O` (stereo not given), the growth is 57.3% (inactive).

Consider `Cc1ccc(NC(=O)NCn2c(=O)[nH]c3ccccc3c2=O)cc1`, for which the growth was 30.7% (inactive).

Consider `CN1C/C(=C\c2ccc(O)cc2O)c2[o+]c3cc(O)ccc3cc2C1`, for which the growth is 58.8% (inactive).

On to `CN1CCN(c2ccc(Nc3nc(NCCCNC(=O)c4ccc(Cl)cc4)c4sccc4n3)cc2)CC1`, for which the growth was 34.1% (inactive).

`O=C(c1ccc(Cl)cc1)C1[C@H](c2ccc(Br)cc2)[C@@H](c2ccccc2)NC12C(=O)Nc1ccccc12` (stereo not given in full): the growth was -18% (active).

In the case of `Cc1cc(=O)oc2cc(OCCCCOc3ccc(/C=C/C(=O)Nc4ccccc4[N+](=O)[O-])cc3)ccc12`, the growth was 130% (inactive).

On to `COc1ccc(C(=O)CSc2nnc(-c3c[nH]c4ccccc34)n2-c2ccccc2)cc1`, for which the growth is 7.9% (active).

Regarding `CCOC(=O)C1=C(N)N(c2ccccc2)C2=C(C(=O)CC(C)(C)C2)C1c1ccccc1OC` (stereo not given), the growth is 114% (inactive).

Consider `N#Cc1c(Cl)nc(SCc2ccc(F)cc2)nc1-c1ccc(F)cc1`, for which the growth was 74.8% (inactive).

With `C=C(C)[C@@H]1CC[C@]2(C(=O)OC)CC[C@]3(C)[C@H](CC[C@@H]4[C@@]5(C)CC[C@H](N)C(C)(C)[C@@H]5CC[C@]43C)[C@@H]12`, the growth was -68.9% (active).

Turning to `O=C1N/C(=N\c2nccs2)S/C1=C\c1cccs1`, the growth is 68% (inactive).

For the compound `Nc1cc(-c2cccc(C(=O)NCc3ccc4c(c3)OCO4)c2)ccn1`, the growth was 89.4% (inactive).

For `CC1(c2ccccc2)NC(=O)N(CC(=O)Nc2ccc(C(=O)/C=C/c3ccc(Cl)cc3)cc2)C1=O` (stereo not given), the growth is -10.4% (active).

On to `COc1cc(-c2nc3cc(Cl)c(Cl)cc3[nH]2)ccc1OCc1nnc(-c2ccc(Br)cc2)o1`, for which the growth is -39.6% (active).

As to `O=C1CCC(N2Cc3cc(NC(=O)COc4ccccc4)ccc3C2=O)C(=O)N1` (stereo not given), the growth is -0.508% (active).
